# Bioassay records (PubChem)
# GluA2 TARP mod = modulates AMPAR-stargazin complexes; O88602+P19491; HEK293 GluA2+stargazin, membrane potential dye (FDSS), glutamate EC50; hits were called plate by plate, in both directions; calls only at 30 µM; hit rate 3.5% among 40,000;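 active = any of four per-well response measures lying three or more SD from its plate-wide compound average, in either direction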
# GIRK2 act = GIRK2 channel activators by thallium flux; activation (% efficacy), % for hits at 37.5 µM; HEK293 GIRK2/NPY4 cells, thallium flux fluorescence; 34,000 tested, under 10 active;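 active = primary screen hit, no activity in plain HEK293 cells, and in GIRK2-only cells above 5% efficacy rising with concentration; inactive = the rest, including fluorescent compounds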;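 note: efficacy is normalized control-subtracted fluorescence 15 s after thallium addition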
# Active calls of the source: *; i = inactive; nt = no result shown; + = active, no number. This is one part of a sample in which hits are shown more often than they occur.
SMILES,GluA2 TARP mod,GIRK2 act
COc1ccc(S(=O)(=O)N(C)CCCC(=O)O)cc1N(C)S(=O)(=O)c1ccccc1,i,nt
CNC(=O)Cn1cnc2c1c(=O)[nH]c(=O)n2C,i,nt
CNC(=O)C(=O)NCC1CCN(c2cnccn2)CC1,i,i
CCOC(=O)c1c(C)c(C(=O)NCc2ccco2)c(C)n1CC,+,i
COc1cccc(NC(=O)Nc2ccc(N3CCCS3(=O)=O)cc2)c1,i,i
O=C(NCCOc1ccc(-c2ccco2)nn1)c1ccc2c(c1)OCO2,i,i
O=C(Nc1ccc(F)c(F)c1)c1n[nH]c2ccccc12,+,nt
Cc1cccc(C(=O)N2CCC3(CC2)CC(=O)c2ccccc2O3)c1,+,nt
CCOc1ccc(-n2nnnc2SC(C)C(=O)Nc2ccccc2F)cc1 (stereo not given),+,nt
COc1ccc(N=Cc2c(NCCO)nc3c(C)cccn3c2=O)cc1,+,i
Cc1nc(C)c(C(=O)Nc2ccccc2NC(=O)c2ccccn2)s1,nt,i
COc1ccc(NS(=O)(=O)c2cccc([N+](=O)[O-])c2)cc1,i,nt
CS(=O)(=O)c1ccc2nc(NC(=O)Cn3cccn3)sc2c1,i,i
Cc1ccc(Cn2cc(C(=O)Nc3ccc(F)cc3F)ccc2=O)cc1,i,i
CNC(=O)c1nsc(C(=O)NCc2cccc(C(F)(F)F)c2)c1N,i,i
Cc1ccc(S(=O)(=O)Nc2nc(CCC(=O)NCc3ccc(F)cc3)cs2)cc1,i,i
CN(CCCC(N)=O)S(=O)(=O)c1ccc2c(c1)C(=O)c1ccccc1C2=O,+,nt
CC(C)N1CCc2c(sc(NC(=O)Cc3ccccc3)c2-c2nc3ccccc3s2)C1,i,nt
COc1ccc(S(=O)(=O)N2CCCc3cc(NC(=O)C(C)(C)C)ccc32)cc1,+,nt
COc1ccc(-c2noc(C3CCN(S(=O)(=O)c4ccc(Cl)cc4)CC3)n2)cc1,i,i
O=C(Cc1ccc(NS(=O)(=O)C2CCCCC2)cc1)NCc1cccs1,i,i
CCn1c(C2CC(=O)N(C(C)(C)C)C2)nc2ccccc21 (stereo not given),i,nt
COc1cc([N+](=O)[O-])cc2sc(NC(=O)CCCS(=O)(=O)c3ccccc3)nc12,+,i
CCCS(=O)(=O)N1CCCc2cc(NC(=O)NCCCc3ccccc3)ccc21,+,i
O=C(C1COc2ccccc2O1)N(CCCn1ccnc1)c1nc2c(F)cccc2s1 (stereo not given),i,i
SMILES,GluA2 TARP mod,GIRK2 act
COc1ccc(OC)c2sc(N(CCN3CCOCC3)C(=O)c3cc(C)no3)nc12,nt,i
COc1ccc(CNC(=O)Cn2c(=O)n(CCCCC(=O)NCC(C)C)c(=O)c3ccccc32)cc1,i,nt
CSc1ccccc1CN1CCC(CNC(=O)c2cnc3ccccc3n2)CC1,i,i
COc1cc(/C=C2\SC(=S)N(c3cccc(C)c3C)C2=O)ccc1O,+,nt
CCOCC(=O)N1CCN(Cc2nnnn2-c2ccc(OCC)cc2)CC1,i,i
CC1CC(C)CN(Cc2nc3c(c(=O)n(C)c(=O)n3C)n2CC(=O)C(C)(C)C)C1 (stereo not given),+,i
NC(=O)CSc1nc(-c2ccccc2)c(N)s1,i,i
Cc1cc(NC(=O)C2CCCN2S(=O)(=O)c2ccc(Cl)cc2)n(C)n1 (stereo not given),nt,i
Cc1cc(=O)oc2cc(OCC(=O)c3ccc(Cl)c(Cl)c3)ccc12,i,nt
CN1C(=O)Cc2cc(NC(=O)Nc3cccc(Cl)c3)ccc21,+,i
CC(C)N1CCc2c(sc(NC(=O)c3ccn(C)n3)c2C(N)=O)C1,i,i
CCOC(=O)CN1C(=O)CN(C(=O)c2ccccc2)C1=S,+,nt
COc1ccc(NC(=O)N2CCC(c3ccsc3)CC2)cc1,i,nt
CC1(C)C(=O)NCCN1C(=O)c1ccco1,+,i
Cc1ccc(OCCn2c(C3CC(=O)N(C(C)(C)C)C3)nc3ccccc32)cc1 (stereo not given),i,nt
O=S(=O)(c1cccs1)N1CCN(c2ccc(N3CCCC3)nn2)CC1,+,i
CC(C)N(Cc1ccccc1)C(=O)C(=O)c1c[nH]c2ccccc12,i,nt
O=S(=O)(N1CCOCC1)n1c(Cc2ccccc2)nc2ccccc21,+,i
COc1ccc(-c2nnc(NC(=O)C3CCCN3S(C)(=O)=O)o2)c(OC)c1 (stereo not given),i,i
O=C(Cc1cccs1)N1CCN(c2ccccn2)CC1,i,nt
CC(O)CNC(=O)c1cc2c(=O)n(C)c(=O)n(C)c2s1 (stereo not given),i,i
Cc1cccc(OCC(O)Cn2c(N3CCN(c4ccccc4)CC3)nc3c2c(=O)n(C)c(=O)n3C)c1 (stereo not given),i,nt
O=C(CC1OC(=O)c2ccccc21)c1ccc(Cl)c(Cl)c1 (stereo not given),i,i
CCOC(=O)N1CCc2c(sc(NC(=O)c3ccn(C)n3)c2C(=O)OC)C1,+,i
CCc1nc2ccccc2n1CCOc1ccccc1,i,nt
CCSc1ccccc1C(=O)NCC(O)Cc1ccccc1 (stereo not given),+,i
